Assay results from PubChem BioAssay.
Calls of active or inactive are those of the source. Unless noted, the rule behind the calls is not given here.

Columns and labels:
[1] = HepG2 liver cancer cell viability effects, profiling panel, resazurin fluorescence, 24 h, PK04 Diversity Set (AID 1172); settings: higher = more signal
[2] = basal S. cerevisiae growth modulation, no modifier, primary screen, OD600, strain BY4716, 24 h, basal condition (AID 1173); settings: OD600, 24 h, higher = more signal, called active from +8 up or from −8 down
[3] = MM1S myeloma cell viability, profiling panel, resazurin fluorescence, basal, 24 h, PK04 Diversity Set (AID 1174); settings: higher = more signal, called active from +8 up or from −8 down;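 note: MM1S multiple myeloma cell line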
[4] = target: Dihydroorotate dehydrogenase (quinone), mitochondrial (Plasmodium falciparum (isolate 3D7)) (UniProt Q08210); assay: PfDHODH enzyme inhibitors, primary screen, biochemical, C-terminal His tag, absorbance 600 nm (AID 1175); settings: DCIP absorbance 600 nm, higher = more signal, called active from +8 up or from −8 down;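 note: recombinant parasite enzyme with a five histidine tag at its C terminus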
Chain of Dihydroorotate dehydrogenase (quinone), mitochondrial (Plasmodium falciparum (isolate 3D7)) (Q08210 whole entry, looked up): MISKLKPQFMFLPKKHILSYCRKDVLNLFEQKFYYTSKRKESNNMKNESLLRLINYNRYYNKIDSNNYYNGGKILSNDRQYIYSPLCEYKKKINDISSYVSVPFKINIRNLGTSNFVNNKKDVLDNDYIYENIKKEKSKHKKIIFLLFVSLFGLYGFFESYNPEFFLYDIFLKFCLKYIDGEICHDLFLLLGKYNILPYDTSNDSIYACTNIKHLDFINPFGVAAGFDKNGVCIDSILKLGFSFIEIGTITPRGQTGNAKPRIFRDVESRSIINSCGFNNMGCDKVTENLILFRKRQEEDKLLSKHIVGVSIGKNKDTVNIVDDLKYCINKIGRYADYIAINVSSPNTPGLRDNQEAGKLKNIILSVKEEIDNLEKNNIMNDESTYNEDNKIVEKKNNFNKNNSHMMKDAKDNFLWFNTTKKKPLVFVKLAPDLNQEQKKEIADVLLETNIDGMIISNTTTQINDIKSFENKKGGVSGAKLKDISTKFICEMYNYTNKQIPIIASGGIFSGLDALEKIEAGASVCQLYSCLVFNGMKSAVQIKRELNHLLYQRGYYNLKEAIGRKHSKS

[5] = P. aeruginosa biofilm formation inhibitors, primary screen, strain PAO1, LB-PBS medium, absorbance 600 nm (AID 1176); settings: P. aeruginosa PAO1 growth/biofilm, A600, 12 h; higher = more signal
[6] = S. cerevisiae RM11-1a growth modifiers, primary screen, strain RM11-1a, OD600, basal, 24 h (AID 1177); settings: OD600, 24 h, higher = more signal, called active from +8 up or from −8 down;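 note: cultures grown under basal conditions with no added stressor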
[7] = E. coli acrAB mutant growth effects, primary screen, E. coli filamentation inducers, strain DRC39, OD650, 24 h (AID 1178); settings: higher = more signal, called active from +8 up or from −8 down;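 note: growth measured as culture turbidity by optical density at 650 nm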
[8] = E. coli acrAB mutant growth effects, primary screen, E. coli filamentation inducers, strain DRC39, OD650, 48 h (AID 1179);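 note: screen aims at cell division blockers that make cells filament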; settings: E. coli DRC39 delta-acrAB growth, higher = more signal, called active from +8 up or from −8 down
[9] = RPMI8226 myeloma cell viability, profiling panel, resazurin fluorescence, basal, 24 h, PK04 Diversity Set (AID 1180); settings: higher = more signal;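 note: RPMI8826 multiple myeloma cell line at 5000 cells per well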
[10] = target: E3 ubiquitin-protein ligase XIAP (Homo sapiens) (UniProt P98170); assay: XIAP binders, primary screen, biophysical, small-molecule microarray, fluorescence 635 nm (AID 1181); settings: small-molecule microarray binding, higher = more signal;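 note: score merges 667 nm emission and signal to noise over triplicate slides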
Chain of E3 ubiquitin-protein ligase XIAP (Homo sapiens) (P98170 whole entry, looked up): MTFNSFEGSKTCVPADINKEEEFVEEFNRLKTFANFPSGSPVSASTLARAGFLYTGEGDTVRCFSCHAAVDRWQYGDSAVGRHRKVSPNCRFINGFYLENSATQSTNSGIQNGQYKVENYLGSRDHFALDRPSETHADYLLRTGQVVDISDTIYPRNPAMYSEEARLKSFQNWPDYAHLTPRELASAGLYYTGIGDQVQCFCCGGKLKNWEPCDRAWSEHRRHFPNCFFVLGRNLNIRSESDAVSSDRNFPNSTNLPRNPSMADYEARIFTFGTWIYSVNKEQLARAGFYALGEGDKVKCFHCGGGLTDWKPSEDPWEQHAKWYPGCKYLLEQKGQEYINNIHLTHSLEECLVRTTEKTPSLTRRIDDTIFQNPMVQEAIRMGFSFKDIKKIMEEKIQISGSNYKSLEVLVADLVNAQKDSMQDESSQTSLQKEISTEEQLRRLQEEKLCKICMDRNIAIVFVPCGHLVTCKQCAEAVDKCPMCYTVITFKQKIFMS

[11] = test system: XIP peptide (Xip251-270) binding; assay: small-molecule binders of XIP peptide, primary screen, biochemical, small-molecule microarray, fluorescence 635/667 nm, 0.1 µg/mL protein (AID 1182); settings: fluorescent protein binding, 635 nm, higher = more signal, called active from +8 up or from −8 down
XIP peptide (Xip251-270) = assay: small-molecule binders of XIP peptide, primary screen, biochemical, small-molecule microarray, fluorescence 635/667 nm, 0.5 µg/mL protein (AID 1183); settings: small-molecule microarray binding, fluorescence 635 nm; higher = more signal
[12] = Plasmodium falciparum growth inhibition, primary screen, strain 3D7, DAPI fluorescence, 100 nL (AID 1184);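 note: parasites grown inside human red blood cells in medium with human serum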; settings: P. falciparum 3D7 growth, 3 d, higher = more signal
[13] = target: Homeobox protein Hox-A13 (Mus musculus) (UniProt Q62424); assay: inhibitors of HoxA13-DNA binding, primary screen, biochemical, fluorescence polarization, labeled oligonucleotide (AID 1185); settings: 15 min, higher = more signal, called active from +8 up or from −8 down
Chain of Homeobox protein Hox-A13 (Mus musculus) (Q62424 whole entry, looked up): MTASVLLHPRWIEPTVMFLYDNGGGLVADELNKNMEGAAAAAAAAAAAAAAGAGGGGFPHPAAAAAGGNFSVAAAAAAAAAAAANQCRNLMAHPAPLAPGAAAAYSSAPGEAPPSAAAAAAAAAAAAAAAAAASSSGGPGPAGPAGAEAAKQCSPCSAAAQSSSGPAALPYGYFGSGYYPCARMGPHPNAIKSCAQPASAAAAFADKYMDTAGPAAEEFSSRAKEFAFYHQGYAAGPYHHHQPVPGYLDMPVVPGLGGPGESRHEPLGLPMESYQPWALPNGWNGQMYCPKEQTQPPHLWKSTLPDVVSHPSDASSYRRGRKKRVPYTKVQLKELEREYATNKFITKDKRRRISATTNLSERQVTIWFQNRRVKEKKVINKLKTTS

[14] = inhibitors of hydroxyurea-induced Chk1 phosphorylation, primary screen, imaging, HeLa, phospho-Chk1 antibody, percent positive cells (AID 1186); settings: hydroxyurea-induced phospho-Chk1 immunofluorescence imaging, higher = more signal
[15] = inhibitors of hydroxyurea-induced Chk1 phosphorylation, primary screen, imaging, HeLa, phospho-Chk1 nuclear intensity (AID 1187); settings: hydroxyurea-induced phospho-Chk1 immunofluorescence imaging, higher = more signal

| Structure (SMILES) | z-score [1] | z-score [2] | z-score [3] | composite z-score [4] | z-score [5] | z-score [6] | z-score [7] | z-score [8] | z-score [9] | composite z-score [10] | composite z-score [11] | composite z-score (XIP peptide (Xip251-270)) | z-score [12] | z-score [13] | z-score [14] | z-score [15] |
| --- | --- | --- | --- | --- | --- | --- | --- | --- | --- | --- | --- | --- | --- | --- | --- | --- |
| NC(=O)NCC#Cc1ccc2c(c1)[C@]1(C(=O)N2)[C@H](c2ccccc2OCCO)N2[C@H](c3ccccc3)[C@H](c3ccccc3)OC(=O)[C@H]2[C@@H]1C(=O)NC[C@H](O)c1ccccc1 | 0.999 | -0.589 (inactive) | 1.62 (inactive) | -0.253 (inactive) | 0.601 (inactive) | 1.94 (inactive) | 1.22 (inactive) | 0.693 (inactive) | 0.462 | 0.254 | 0.427 (inactive) | 0.209 | -0.521 | -3.58 (inactive) | -0.552 (inactive) | -0.793 (inactive) |
| C=CC[C@]1(C(=O)N2CCOCC2)COC(c2ccc(OCCCO)cc2)=N1 | 1.31 | -1.37 (inactive) | 0.574 (inactive) | -0.214 (inactive) | 0.124 (inactive) | -0.19 (inactive) | 0.904 (inactive) | 0.46 (inactive) | 0.0543 | 0.0055 | 0.627 (inactive) | 0.879 | -0.813 | -6.97 (inactive) | -0.374 (inactive) | -0.0405 (inactive) |
| O=C(NCc1ccc(F)cc1)[C@H]1C[C@H]2C(=O)NCC(=O)N2[C@H]1c1ccc(O)cc1 | -1.15 | 0.407 (inactive) | 0.0901 (inactive) | -0.0559 (inactive) | -0.0185 (inactive) | 1.23 (inactive) | -0.42 (inactive) | -0.806 (inactive) | 0.18 | -0.294 | 0.981 (inactive) | 0.842 | -0.16 | -1.87 (inactive) | -0.339 (inactive) | -0.45 (inactive) |
| O=C1CS(=O)(=O)C(c2cccc([N+](=O)[O-])c2)N1c1ccccc1 (stereo not given) | 0.946 | -1.3 (inactive) | 0.973 (inactive) | -1.21 (inactive) | 0.627 (inactive) | -0.818 (inactive) | 1.16 (inactive) | 1.21 (inactive) | 0.511 | 0.0055 | 0.784 (inactive) | 0.263 | 0.66 | 0.011 (inactive) | -0.346 (inactive) | -0.291 (inactive) |
| C=CCNC(=O)[C@@H]1[C@H]2C(=O)O[C@H](c3ccccc3)[C@H](c3ccccc3)N2[C@H](c2ccccc2OCCO)[C@@]12C(=O)Nc1ccc(C#CCC(C(=O)OC)C(=O)OC)cc12 | -0.679 | 1.59 (inactive) | -8.99 (active) | -25.5 (active) | 2.19 (inactive) | 1.86 (inactive) | 0.108 (inactive) | -0.263 (inactive) | -7.28 | -0.0062 | 1.56 (inactive) | 0.343 | -2.1 | -3.02 (inactive) | 0.0648 (inactive) | -0.246 (inactive) |
| C=CCC(OC(C)=O)[C@@H]1[C@@H](N(Cc2cc3ccccc3o2)C(=O)Cc2ccc(F)cc2)c2cc(OCCCO)ccc2N1C(=O)Cc1ccc2ccccc2c1 (stereo not given in full) | 0.278 | -0.0417 (inactive) | 0.72 (inactive) | -13.4 (active) | 0.526 (inactive) | -0.146 (inactive) | -1 (inactive) | -0.861 (inactive) | 0.189 | 0.109 | -0.0865 (inactive) | -0.507 | 0.694 | -1.9 (inactive) | 0.725 (inactive) | 0.113 (inactive) |
| CCCC[C@@H](O)C1=C(COC)C[C@H]2C(=O)N(C)C(=O)[C@H]2[C@H]1CO | 0.798 | -3.7 (inactive) | -0.264 (inactive) | -1.43 (inactive) | 1.04 (inactive) | -2.16 (inactive) | 2.43 (inactive) | 0.964 (inactive) | 1.3 | -0.109 | -0.703 (inactive) | 0.336 | -0.68 | -1.8 (inactive) | -0.476 (inactive) | 0.0423 (inactive) |
| CS(=O)(=O)CCOC(=O)C1=CC(c2ccc(CO)cc2)=CC(C2CC2)N(Cc2sc3ccccc3c2Cl)C=C1C(=O)OCCS(C)(=O)=O (stereo not given) | 0.315 | -5.45 (inactive) | -2.63 (inactive) | -1.26 (inactive) | -0.563 (inactive) | 0.272 (inactive) | -3.53 (inactive) | -2.01 (inactive) | -1.85 | 0.0049 | 0.766 (inactive) | 0.492 | -3.02 | 0.0711 (inactive) | -0.27 (inactive) | 0.137 (inactive) |
| CN(C)C(=O)[C@@]1(Cc2ccccc2)N=C(c2ccc(OCCCO)cc2)O[C@H]1c1ccccc1 | 1.6 | -1.92 (inactive) | 0.857 (inactive) | -0.177 (inactive) | -0.345 (inactive) | 0.319 (inactive) | 0.0862 (inactive) | -0.146 (inactive) | 1.16 | -0.205 | 1.66 (inactive) | 0.444 | -1.58 | -6.14 (inactive) | -0.499 (inactive) | -0.304 (inactive) |
| CCCCCN1CC=CC23O[C@@H]4/C=C\CCCOC(=O)C4[C@H]2C(=O)N(C(C)CO)[C@@H]3C1=O (stereo not given in full) | 0.652 | 0.102 (inactive) | 0.295 (inactive) | -0.298 (inactive) | 0.398 (inactive) | 0.493 (inactive) | 1.25 (inactive) | 0.945 (inactive) | 0.541 | -0.162 | 0.221 (inactive) | 0.106 | 0.266 | -3.74 (inactive) | -0.107 (inactive) | 0.37 (inactive) |
